# Laboratory results as given in PubChem BioAssay (NCATS).
# Results filed as inconclusive are left out. A number with no mark means an inactive call. Calls follow the shape of the dose curve; as a rule, active = well fitted activation curve with a large enough effect; inconclusive = small, poorly fitted or top-dose-only effect; inactive = no such curve, though single readings can be large or run the other way.
# Target: Cellular tumor antigen p53 (Homo sapiens) (UniProt P04637)
# Experiment: Primary qHTS for small molecule compounds that upregulate eGFP-tagged delta133p53alpha (in N-terminal) cells. (AID 2060322);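 also: cells pre-induced with doxycycline then dosed without doxycycline; series mostly up to about 56 µM; 0% = DMSO vehicle and 100% = reference activator; nearly all actives have a fitted effect of over 75% in size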
# Details: NCI-H358 eGFP-delta133p53alpha fluorescence, 24 h; activation: stronger effect = higher value
# Summary of the method: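 NCI-H358 cells pre-induced 24 h with 10 ng/ml doxycycline for eGFP-delta133p53alpha, plated dox-free and exposed 24 h at 37C to titrated compounds. Fixed, Hoechst-stained; gated GFP peak intensity by laser scanning cytometry, normalized to DMSO (0%) and 57.5 uM 5-azacytidine (100%).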
# Sequence of Cellular tumor antigen p53 (Homo sapiens) (P04637 whole entry, looked up): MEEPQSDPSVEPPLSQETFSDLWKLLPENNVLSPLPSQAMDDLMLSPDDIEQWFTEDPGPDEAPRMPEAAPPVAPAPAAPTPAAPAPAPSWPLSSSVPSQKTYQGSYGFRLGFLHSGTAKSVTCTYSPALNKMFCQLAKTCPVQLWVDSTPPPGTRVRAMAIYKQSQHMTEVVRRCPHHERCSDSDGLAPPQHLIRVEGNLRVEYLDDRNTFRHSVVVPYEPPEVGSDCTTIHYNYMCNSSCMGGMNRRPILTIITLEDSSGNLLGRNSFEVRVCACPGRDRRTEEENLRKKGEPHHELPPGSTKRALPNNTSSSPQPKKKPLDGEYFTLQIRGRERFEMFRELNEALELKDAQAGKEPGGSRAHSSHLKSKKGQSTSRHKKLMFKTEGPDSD
row,Compound,activation
1,Cc1cc(F)ccc1-c1nc(NCCN=C(N)NC#N)nc2c1ccc(=O)n2-c1c(F)cccc1F,-4.46%
2,CCC/C=C/C=C/C1CC(O)C2(O)C(=O)OCC12 (stereo not given),6.11%
3,CC(O)C1CCC2C3CCC4CC(OC5OC(C(=O)O)C(O)C(O)C5O)CCC4(C)C3CCC12C (stereo not given),-17%
4,CC(=O)O[C@@H]1[C@H](O[C@@H]2O[C@@H](CO)[C@H](O)[C@H]2O)[C@@H](O[C@@H]2O[C@@H](C)[C@H](O[C@@H]3OC[C@@H](O)[C@H](O)[C@H]3O)[C@@H](O)[C@H]2O)[C@H](OC(=O)[C@]23CCC(C)(C)C[C@H]2C2=CCC4[C@@]5(C)CC[C@H](O[C@@H]6O[C@H](C(=O)O)[C@@H](O)[C@H](O)[C@H]6O[C@@H]6O[C@H](CO)[C@H](O)[C@H](O)[C@H]6O)[C@@](C)(C=O)C5CC[C@@]4(C)[C@]2(C)CC3)O[C@@H]1C (stereo not given in full),-13.7%
5,CC(=O)O[C@@H]1[C@H](O[C@@H]2O[C@H](CO)[C@@H](O)[C@H](O)[C@H]2O)[C@@H](O[C@@H]2O[C@@H](C)[C@H](O)[C@@H](O[C@@H]3O[C@H](CO)[C@@H](O)[C@H](O)[C@H]3O)[C@H]2O)[C@H](OC(=O)C23CCC4(C)C(=CCC5C6(C)CC(O)C(O[C@@H]7O[C@H](C(=O)O)[C@@H](O)[C@H](O)[C@H]7O)C(C)(C(=O)O)C6CCC54C)C2CC(C)(C)CC3O)O[C@@H]1C (stereo not given in full),22.9%
6,C[C@@H]1C(=O)O[C@H](C)[C@H]1CC(=O)[C@](C)(O)[C@H]1CC[C@@]2(O)C3=CC(=O)[C@@H]4C[C@@H](O)[C@@H](O)C[C@]4(C)C3CC[C@]12C (stereo not given in full),-6.11%
7,O=C(Nc1ccc(-c2ccncc2)cc1)N[C@H](CO)c1ccccc1,-25.9%
8,CN1CCc2nc(C(=O)N[C@@H]3C[C@@H](C(=O)N(C)C)CC[C@@H]3NC(=O)C(=O)Nc3ccc(Cl)cn3)sc2C1,1.91%
9,C=CCc1ccc(O[C@@H]2O[C@H](CO[C@@H]3O[C@H](CO)[C@@H](O)[C@H](O)[C@H]3O)[C@@H](O)[C@H](O)[C@H]2O)c(O)c1,-5.34%
10,CC1=CC(=O)CC(C)(C)[C@@]1(O)CC[C@@H](C)O[C@@H]1O[C@H](CO)[C@@H](O)[C@H](O)[C@H]1O,29.5%
11,CN(C)CC#CCCC(=O)C(O)(c1ccccc1)C1CCC1 (stereo not given),8.33%
12,O=C(O)C[C@H]1CCC(=O)[C@@H]1C/C=C\CCOC1OC(CO)C(O)C(O)C1O (stereo not given in full),-3.82%
13,Nc1nc2c(c(=O)[nH]1)C[C@@H](CCc1ccc(C(=O)N[C@@H](CCC(=O)O)C(=O)O)cc1)CN2,8.33%
14,C/C(=C\CCC(C)CCO)C(=O)O[C@@H]1[C@@H](O)[C@H](OC2OC=C(C(=O)O)C3CCC(C)(O)C23)O[C@H](CO)[C@H]1O (stereo not given in full),13.4%
15,CCC(CC)(NC(=O)C(C)C)C(=O)N[C@@H](CCCN=C(N)N)C(=O)NC1(C(=O)NC(c2ccc(F)cc2)c2ccc(F)cc2)CCCC1,-15.7%
16,O=C(NCC(O)CO)c1ccncc1Nc1ccc(I)cc1F (stereo not given),19.6%
17,COc1cccc(OC)c1-c1ccc(C[C@H](NC(=O)c2c(Cl)cccc2Cl)C(=O)O)cc1,1.67%
18,C=C1C(OC(C)=O)C(=O)C2C(C)(C)C(OC(C)=O)CCC2(C)C1CC(OC(C)=O)/C(C)=C/COC(C)=O (stereo not given),17.6%
19,CC1CCC2C(C(=O)O)=CC3CC(C)(C)CC132 (stereo not given),2.29%
20,C=C1CCC2C(C)(C)C(O)CCC2(C)C1CCC(C)CCOC(C)=O (stereo not given),5.36%

row,Compound,activation
1,C=C1CC23CC1CCC2C12OC(=O)C(C)(C(O)C(O)C1O)C2C3C(=O)O (stereo not given),2.68%
2,C/C=C(\C)C(=O)OC1CC2C(CC=C3CC(OC4CC(OC)C(OC5CC(OC)C(OC6CC(OC)C(OC7CC(OC)C(OC8CC(OC)C(OC9OC(CO)C(O)C(O)C9O)C(C)O8)C(C)O7)C(C)O6)C(C)O5)C(C)O4)CCC32C)C2(O)CCC(C(C)=O)C12C (stereo not given),-13%
3,COc1cc(C2c3cc(O)c(OC)cc3CC(CO)C2CO)ccc1O (stereo not given),8.93%
4,C/C(=C/CO)CC[C@@H]1[C@@](C)(O)CCC2C(C)(C)CCC[C@]21C (stereo not given in full),-7.14%
5,CC12CCC(OC3OC(CO)C(O)C(OC4OC(CO)C(O)C(O)C4O)C3O)CC1=CCC1C2CCC2(C)/C(=C3/COC(=O)C3)CCC12O (stereo not given),-13%
6,C=C1C(=O)OC2C1C(O)CC1(C)C(O)CCC(C=O)C21 (stereo not given),13.4%
7,C=CC(C)(O)CC[C@H]1C(=C)CCC2[C@](C)(C(=O)O)CCC[C@@]21C (stereo not given in full),24.1%
8,CCCCC(=O)N(Cc1ccc(-c2ccccc2-c2nn[nH]n2)cc1)C(C(=O)O)C(C)C (stereo not given),0%
9,COC1CC(=O)C23C(=O)NC(CC(C)C)C2C(C)C(C)=CC3/C=C(\C)CCCC1O (stereo not given),16.8%
10,C=C1CC2C3(C)C(O)CC(=O)C(C)(C)C3C(O)C(OC(C)=O)C2(C)C2C(=O)OC(C)(C(=O)OC)C(=O)C12C (stereo not given),27.5%
11,C=C(COC(=O)C(O)C(O)CN)C12OC1C1(C)C(=CC2=O)C(O)C(O)CC1C (stereo not given),-7.63%
12,CC1(C)CCC[C@@]2(C)[C@H]1[C@H](O)C=C(CO)[C@]2(O)CO,-1.53%
13,CC1=C2C=C(CO)C(CO)CCC2(C)CCC1=O (stereo not given),3.82%
14,CC1CCC(=O)CC(SCC(O)C(=O)O)CCC(=O)O1 (stereo not given),-26%
15,COCC(c1ccc(C(F)(F)F)cc1)N1CCN(C2(C)CCN(C(=O)c3c(C)ncnc3C)CC2)CC1C (stereo not given),12.4%
16,C=C(C(=O)OC)C1C(O)CC2(C)C(O)CCC(=O)C2C1O (stereo not given),-15.3%
17,O=C1CCC(c2ccccc2)(C2CCN(Cc3ccc(I)cc3)CC2)C(=O)N1 (stereo not given),4.33%
18,Clc1ccc(Nc2nc3ccccc3c3nc(C4CCCCC4)[nH]c23)cc1Cl,22%
19,C/C=C(/C)C(=O)O[C@H]1C[C@]2(C)O[C@@H]2[C@@H](OC(C)=O)[C@@]2(C)CC[C@@](O)(C(C)C)[C@H]12,-19.1%
20,C[C@@H]1O[C@@H](O[C@H]2[C@H](O[C@H]3CC[C@@]4(C)C(CC[C@]5(C)C4C=C[C@]46OC[C@@]7(CCC(C)(C)C[C@H]74)[C@@H](O[C@@H]4O[C@@H](C)[C@H](O)[C@@H](O)[C@H]4O)C[C@]65C)[C@]3(C)CO)O[C@H](CO)[C@@H](O)[C@@H]2O[C@@H]2O[C@H](CO)[C@@H](O)[C@H](O)[C@H]2O)[C@H](O)[C@H](O)[C@H]1O (stereo not given in full),0%
